KCNQ2 pot: enhances the rat KCNQ2 potassium channel; O88943; CHO-K1 KCNQ2, FluxOR thallium flux fluorescence; active compounds read high; B-score at 10 µM; 310,000 tested, 0.54% active; AID 2239;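 active = fluorescence ratio B-score at least 3 SD of library B-scores, with initial fluorescence B-score within 3 of them, cut at about 5.3 in these data; same plate scores as AID 2156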;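 also: B-score of peak minus minimum over baseline fluorescence ratio after K+ and Tl+ stimulus; positive B-score means potentiation of KCNQ2 with more thallium influx and brighter signal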
KCNQ2 block: KCNQ2 (rat) channel inhibition | O88943 | CHO-K1 KCNQ2, FluxOR thallium flux, 20 min; active compounds read low | 310,000 tested, 1.1% active | B-score at 10 µM | AID 2156;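 active = fluorescence ratio B-score at most minus 3 library SDs, with starting brightness B-score within 2 library SDs, cut at about -5.5 in these data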
KCNQ2 block conf: rat KCNQ2 channel inhibition, confirmatory screen; shares compounds with KCNQ2 block; KCNQ2-expressing cells, thallium flux; active compounds read low; activity change, negative = inhibition, % at 10 µM; 1,000 tested, 57% active;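 also: 0% = vehicle wells and values are ratio percent relative to vehicle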
KCNQ1 spec: KCNQ2 inhibitor that also affects human KCNQ1 channel | shares compounds with KCNQ2 block | KCNQ1-expressing cells, FluxOR thallium flux fluorescence; active compounds read low | activity change, negative = inhibition, % at 10 µM | 1,000 tested, 15% active | AID 493026;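 active = activity change at least 3 SD of negative controls below their mean in both duplicate wells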;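 also: CHO cells stably transfected with KCNQ1 and depolarized by potassium stimulus; peak minus minimum fluorescence over baseline after thallium addition; 0% = vehicle negative control and -100% = blank without thallium stimulus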
CHO Tl ctr: KCNQ2 inhibitor counter-screen hit in parental CHO cells | AID 493029 | thallium flux counter-screen; active compounds read low | shares compounds with KCNQ2 block | 1,000 tested, 14% active | activity change, % at 10 µM;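 also: 0% = vehicle negative controls with stimulus buffer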
KCNQ2 patch conf: rat KCNQ2 inhibition confirmed by electrophysiology | calls only at 10 µM | KCNQ2-expressing cells, automated patch clamp current | 550 tested, 49% active | shares compounds with KCNQ2 block
Kir21 conf inh: confirmation of mouse Kir2.1 potassium channel inhibitors; Tl flux remaining, % of negative control (active compounds read low), % at 10 µM; AID 2032; Kir2.1-expressing cells, FluxOR thallium flux fluorescence; active compounds read low; 2,300 tested, 41% active; shares compounds with KCNQ2 pot;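 active = Primary-screen hit whose thallium flux fell at least 3 control SD below untreated wells in both duplicates, with normal baseline fluorescence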;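 also: 0% = blank wells without stimulus and 100% = stimulated no-compound controls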
Target sequence (P35561 whole entry, looked up): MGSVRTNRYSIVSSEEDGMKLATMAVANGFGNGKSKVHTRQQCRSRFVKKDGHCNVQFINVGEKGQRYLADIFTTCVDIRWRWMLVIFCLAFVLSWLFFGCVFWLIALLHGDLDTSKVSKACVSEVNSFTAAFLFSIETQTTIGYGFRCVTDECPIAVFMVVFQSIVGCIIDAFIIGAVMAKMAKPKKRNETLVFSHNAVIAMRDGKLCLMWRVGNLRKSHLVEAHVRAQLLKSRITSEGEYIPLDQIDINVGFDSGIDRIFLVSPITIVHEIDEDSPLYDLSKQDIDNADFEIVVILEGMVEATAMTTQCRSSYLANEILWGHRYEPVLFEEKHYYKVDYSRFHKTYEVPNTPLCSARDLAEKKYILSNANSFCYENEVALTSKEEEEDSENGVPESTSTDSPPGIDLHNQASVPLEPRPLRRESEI
HEK293 Tl flux: counter-screen for Kir2.1 inhibitors: effect in parental HEK293 cells; shares compounds with KCNQ2 pot; FluxOR thallium flux fluorescence; 0% = unstimulated blank wells; FluxOR signal as % of negative control (100 = no effect), % at 10 µM; 2,300 tested, 19% active; AID 2105;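 active = dye signal at least 3 control SD above or below untreated wells in both duplicates, raw fluorescence within 3, either direction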;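 also: percent is based on the flux ratio of peak minus minimum fluorescence over baseline F0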
CHO-K1 ctr: parental CHO-K1 activity in KCNQ2 potentiator counter-screen; 1,200 tested, 43% active; shares compounds with KCNQ2 pot; parental CHO-K1 cells, FluxOR thallium flux fluorescence; zero = vehicle mean+3SD, 100% = vehicle-minus-blank window; activity increase over 3SD of controls, % at 10 µM;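 active = signal rise of at least 3 SD above the untreated control mean, in both duplicate wells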;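 also: counter screen of KCNQ2 potentiator hits so any rise reflects channel-independent effects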
KCNQ1 pot spec: tests whether KCNQ2 potentiators also act on human KCNQ1 | shares compounds with KCNQ2 pot | CHO KCNQ1 stable, FluxOR thallium flux fluorescence; beyond 3SD, as % of vehicle-control signal | activation over 3SD threshold, % at 10 µM | 1,200 tested, 28% active | AID 2283;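 active = fluorescence ratio rise of at least 3 SD of vehicle wells above their mean, in both replicate wells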;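 also: 0% = vehicle mean plus 3 SD and 100% = vehicle minus unstimulated blank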
KCNQ2 pot conf: confirmation of rat KCNQ2 potassium channel potentiators; 1,200 tested, 68% active; CHO-KCNQ2 cells, FluxOR thallium flux fluorescence; shares compounds with KCNQ2 pot; potentiation, less the hit threshold, % at 10 µM;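 active = fluorescence ratio rising 3 SD or more over the vehicle control mean in both replicates, plus primary screen hit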;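 also: peak minus minimum thallium fluorescence divided by baseline after K/Tl stimulus; 0% = vehicle mean plus 3 SD and 100% = vehicle minus unstimulated blank difference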
Kir21 spec: selectivity of KCNQ2 potentiators: effect on mouse Kir2.1 | shares compounds with KCNQ2 pot | HEK293 Kir2.1, FluxOR thallium flux fluorescence | activity over 3SD threshold, % at 10 µM | 1,200 tested, 2% active;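 active = fluorescence ratio rise of at least 3 SD above the vehicle-control mean, seen in both replicates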;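 also: 0% = vehicle mean plus 3 SD and 100% = vehicle minus no-stimulus blank window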
KCNQ2 W236L pot: KCNQ2 potentiators acting on retigabine-insensitive rat KCNQ2 W236L mutant | shares compounds with KCNQ2 pot | CHO KCNQ2-W236L, automated patch clamp current | current increase over 3SD of negative controls (%), active compounds read high, % at 25 µM | 940 tested, 10% active | AID 2558;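 active = current increase at least 3 SD of the untreated controls above them in both duplicate recordings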
Starred values were filed as active, the others as inactive; i = inactive; · = no result shown. This is a sample that favours compounds with a hit; in the whole collection about 1.6% have one here. Unless noted, no rule for the calls is given here.

SMILES | KCNQ2 pot | KCNQ2 block | Kir21 conf inh | HEK293 Tl flux | others
CCCCn1c(=O)c(C(=O)Nc2nnc(C(C)C)s2)c(O)c2ccccc21 | · | i | · | ·
Cc1ccc(-c2cc(-c3ccc(C)cc3)[n+](-c3ccccc3)c(-c3ccc(C)cc3)c2)cc1 | -13 | -13* | 12%* | i | KCNQ2 block conf=i;KCNQ1 spec=i;CHO Tl ctr=i
CN1CCC(C)(O)C2CCCCC21 (centres undefined) | 1.1 | i | · | ·
CN(CC1COc2ccccc2O1)c1nc(-c2cccnc2)nc2ccccc12 (centres undefined) | · | i | · | ·
Cc1[nH]c2ccc(OC(F)(F)F)cc2c1CCNCc1cccc([N+](=O)[O-])c1 | · | i | · | ·
Cn1cccc1/C=C1/C(=O)NC(=S)N(Cc2ccc(F)cc2)C1=O | · | i | · | ·
COc1ccc(OP(=O)(Nc2ccccc2)Nc2ccccc2)cc1 | · | i | · | ·
CCc1ccc(NC(=O)CN2CC(c3ccccc3)CC2=O)cc1 (centres undefined) | · | i | · | ·
CCOC(=O)c1cccc(-[n+]2c(-c3ccccc3)cc(-c3ccccc3)cc2-c2ccccc2)c1 | -7.3 | -7.3* | i | i | KCNQ2 block conf=-32%*;KCNQ1 spec=i;CHO Tl ctr=i;KCNQ2 patch conf=i
Cc1ccc2[nH]c(C)c(CCNCc3ccco3)c2c1 | 0.72 | i | · | ·
COc1ccc(C(O)P(=O)(OC(C)C)OC(C)C)cc1 (centres undefined) | 0.08 | i | · | ·
Cc1ccc(-n2nc(C)c(C3C(C#N)=C(N)Oc4c3c(=O)oc3ccccc43)c2Cl)cc1 (centres undefined) | · | i | · | ·
CS(=O)(=O)NNP(=O)(NNS(C)(=O)=O)NC(=O)c1ccccc1 | · | i | · | ·
CNCC(O)c1cc(OCc2ccccc2)c(OCc2ccccc2)cc1F (centres undefined) | · | i | 40%* | 72%*
CC1(C)C[C@H]2C=C(C=O)[C@]3(C=O)C[C@]3(C)[C@H]2C1 | -6 | -6* | 42%* | 71%*
COc1ccc(CNCCc2ccccc2F)c(OC)c1C | 0.26 | i | · | ·
CCOc1cc2c(cc1OCC)-n1cccc1C(c1ccccc1F)NC2 (centres undefined) | · | i | · | ·
O=P(CCl)(Nc1ccccc1)C(Cl)(Cl)Cl (centres undefined) | 0.77 | i | · | ·
O=C1C(=O)c2ccccc2-c2ccccc21 | 6.2* | i | i | i | CHO-K1 ctr=-5;KCNQ1 pot spec=-15;KCNQ2 pot conf=-2;Kir21 spec=-29;KCNQ2 W236L pot=3.4%*
Cc1cc(Cl)ccc1C(=O)C1CCCN(C2CCSCC2)C1 (centres undefined) | · | i | · | ·
CC/C(=N\N1CCCCCC1)c1c(O)n(-c2ccccc2C)c(=O)[nH]c1=O | 1.6 | i | · | ·
COc1ccc(-n2c(/C=C/c3ccc(O)cc3)nc3ccccc3c2=O)cc1 | · | i | · | ·
CC(NCc1ccc(Cl)c(Cl)c1)C(O)c1ccccc1 (centres undefined) | · | i | · | ·
Oc1cccc2nc3ccccc3nc12 | 12* | i | i | i | CHO-K1 ctr=-14;KCNQ1 pot spec=-6;KCNQ2 pot conf=7.1*;Kir21 spec=-35;KCNQ2 W236L pot=i
COc1cccc(NP(=O)(Oc2ccccc2)Oc2ccccc2)c1 | · | i | · | ·
SMILES | KCNQ2 pot | KCNQ2 block | Kir21 conf inh | HEK293 Tl flux | others
CCn1c(O)c(C=NCCN2CCOCC2)c(=O)[nH]c1=S | · | i | · | ·
COc1ccc(CN2CCCC(C(=O)c3ccc(Cl)cc3)C2)c(O)c1 (centres undefined) | · | i | 68%* | i
CN(C)c1ccc(-[n+]2c(-c3ccccc3)cc(-c3ccccc3)cc2-c2ccccc2)cc1 | -9.1 | -9.1* | i | i
COc1ccc(Cc2nccc3cc(OC)c(OC)cc23)cc1OC | · | i | 43%* | i
Cc1ccc(-c2cc(-c3ccccc3)cc(-c3ccccc3)[n+]2-c2ccccc2)cc1 | · | i | 18%* | 59%*
Cc1cc(C(=O)CS(=O)c2ccc(F)cc2)cc(C)c1OC(=O)N(C)C (centres undefined) | · | i | · | ·
C/C=C(\C)C(=O)OC1C(C)=C2C(C1OC(=O)CCCCC)C(C)(OC(C)=O)CC(OC(=O)CCC)C1(O)C2OC(=O)C1(C)O (centres undefined) | 3.2 | i | · | ·
c1ccc(-c2cc(-c3ccccc3)[n+](-c3ccccc3)c(-c3ccccc3)c2)cc1 | -13 | -13* | 34%* | i | KCNQ2 block conf=i;KCNQ1 spec=i;CHO Tl ctr=i
C[n+]1c(-c2ccccc2)cc(-c2ccc(O)cc2)cc1-c1ccccc1 | 0.44 | i | · | ·
Cc1nc2c(c(=O)[nH]1)C(c1ccc([N+](=O)[O-])cc1)c1c(c3ccccc3oc1=O)O2 (centres undefined) | 0.12 | i | · | ·
COc1ccc(CNCCc2c[nH]c3ccccc23)c(OC)c1C | 0.92 | i | 46%* | i
Clc1cccc(CNCCc2ccc3c(c2)OCO3)c1 | · | i | · | ·
O=C([O-])c1ccc(-[n+]2c(-c3ccccc3)cc(-c3ccccc3)cc2-c2ccccc2)cc1 | · | i | · | ·
COc1cc(CN=Cc2c(O)n(C(C)(C)C)c(=O)[nH]c2=O)cc(OC)c1 | · | i | · | ·
O=c1cccc2n1CC1CC2CN(c2nc(N3CCCCC3)nc(N3CCCCC3)n2)C1 (centres undefined) | · | i | · | ·
Oc1ccc(-[n+]2c(-c3ccccc3)cc(-c3ccccc3)cc2-c2ccccc2)cc1 | -6.9 | -6.9* | 44%* | 74%* | KCNQ2 block conf=-27%*;KCNQ1 spec=i;CHO Tl ctr=i
COC(=O)C1=CO[C@@H](C)[C@H]2CN3CC[C@]4(C(=O)Nc5ccccc54)[C@@H]3C[C@H]12 | 0.01 | i | · | ·
COc1cccc(CNCCc2c[nH]c3ccccc23)c1 | 2.5 | i | · | ·

Compound activity: PubChem, Johns Hopkins Ion Channel Center
